An excerpt weighted towards active compounds, which were near 3.4% of everything screened.
FBW7 act = human FBW7 E3 ligase activation, primary screen. AlphaScreen FBW7–phospho-cyclin E peptide binding, activator screen. Q969H0. 650,000 compounds, 0.13% hits. normalized activity (activation), % at 26.1 µM; in the data active = normalized activity above about 1.9%;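 also: purified mutant Fbw7 with reduced substrate affinity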
TEAD-YAP inh = TEAD-YAP interaction inhibition; HEK-TIYL cells, TEAD-Gal4/YAP UAS-luciferase luminescence; inhibition, % at 9.12 µM; 640,000 compounds, 1.4% hits; AID 1259422; in the data active = inhibition above about 32%;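 also: 0% = median of test compound wells and 100% = reference inhibitor wells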
MITF primary = human MITF inhibition, primary screen | inhibition, % at 2.6 µM | AlphaScreen MITF homodimerization, bead proximity signal | AID 1259374 | O75030 | 650,000 compounds, 0.91% hits; in the data active = inhibition above about 50%;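 also: 0% = vehicle wells with protein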
Target sequence (O75030 whole entry, looked up): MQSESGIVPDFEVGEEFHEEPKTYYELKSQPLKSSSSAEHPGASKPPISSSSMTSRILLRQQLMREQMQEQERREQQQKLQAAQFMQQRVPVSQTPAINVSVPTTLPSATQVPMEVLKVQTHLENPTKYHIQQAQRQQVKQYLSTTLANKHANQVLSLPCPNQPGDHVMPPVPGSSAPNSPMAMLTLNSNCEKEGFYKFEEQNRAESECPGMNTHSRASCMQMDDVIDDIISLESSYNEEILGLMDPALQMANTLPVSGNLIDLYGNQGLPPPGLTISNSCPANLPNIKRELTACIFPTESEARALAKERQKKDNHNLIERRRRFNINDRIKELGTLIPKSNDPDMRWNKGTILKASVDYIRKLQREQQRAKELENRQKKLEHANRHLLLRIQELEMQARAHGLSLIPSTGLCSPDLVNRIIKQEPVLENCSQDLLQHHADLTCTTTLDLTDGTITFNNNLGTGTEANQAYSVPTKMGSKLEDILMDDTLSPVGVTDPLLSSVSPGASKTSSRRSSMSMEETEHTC
GPR151 activ = human GPR151 activation. PathHunter beta-arrestin GPR151 cells, luminescence. 650,000 compounds, 1% hits. Q8TDV0. activation, % at 11.2 µM; in the data active = activation above about 4.9%;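 also: 0% = median of compound wells and 100% = cells with positive control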
* hit, by the source's call.

SMILES	FBW7 act	TEAD-YAP inh	MITF primary	GPR151 activ
C=CCNC(=O)c1ccc(S(=O)(=O)c2ccc(F)cc2)c([N+](=O)[O-])c1	0	34*	13	1
O=C(NC1CC1)c1ccc(-c2nc(NCCN3CCOCC3)c3ncn(-c4ccsc4)c3n2)cc1	0	37*	4	2
Cc1ccc(C)c(OCC(=O)NC2CCCCC2)c1	0	-11	-1	0
Nc1cccc(-c2nc(NCCN3CCOCC3)c3ncn(-c4ccsc4)c3n2)c1	0	53*	5	0
CC(C)(C)OC(=O)N1CCc2c(cnn2-c2cccc(C(=O)Nc3ccc(N4CCOCC4)cc3)c2)C1	4.1*	1	12	-1
O=c1[nH]c(C2CC2)nc2cc(-c3cnn(-c4ccc(Cl)cc4)c3)ccc12	1	60*	10	0
Cc1cc(NC(=O)CSc2ccccc2)ccc1Cl	0	-31	0	1
O=C1C(=O)N(CN2N=C(c3ccc(Br)cc3)CC2c2ccccc2Cl)c2ccccc21 (configuration not stated)	0	-4	-7	1
Cc1cc(-c2cccc3[nH]c(C(F)(F)F)nc23)nn1C(=O)c1cccnc1	0	63*	-1	3
COc1ccccc1-n1c(SCC(=O)Nc2ccc(Cl)cc2)nc(O)cc1=O	0	11	12	-1
O=C(CCn1c(=S)[nH]c2cc3c(cc2c1=O)OCO3)NCc1cccc(Cl)c1	0	-1	5	-1
O=C(Nc1cc(F)cc(F)c1)c1ccc(NCCCN2CCN(c3cccc(Cl)c3)CC2)c([N+](=O)[O-])c1	-1	1	5	0
Cc1nc2cc(NC(=O)c3ccc(S(=O)(=O)N(C)C4CCCCC4)cc3)ccc2s1	0	38*	12	0
O=C(Nc1cccc(OC(=O)c2ccc(F)c(S(=O)(=O)N3CCOCC3)c2)c1)c1ccccc1	0	32*	-3	-1
Cn1cc(CNc2nncc(-c3ccc4ccccc4c3)n2)cn1	0	34*	9	-1
O=C(NNS(=O)(=O)c1ccc(Cl)s1)c1ccc(Br)cc1	0	-9	-9	1
CCSc1nc(N)c(C#N)c(CC)c1C#N	0	-5	2	1
NC(=O)c1c(NC(=O)c2cccc(Br)c2)sc2c1CCCC2	0	47*	-20	1
CC(=O)Nc1ccc(Nc2nc(-c3ccc(C(=O)N4CCN(C)CC4)cc3)nc3c2ncn3-c2ccsc2)cc1	0	36*	2	1
CC(C)n1cnc2c(NCc3nc4ccccc4[nH]3)nc(Nc3ccc4ncccc4c3)nc21	0	40*	13	-1
N#C/C(C(=O)NCc1ccccc1)=C(/O)Cl	1	5	20	-2
O=C1NC(c2ccc(-c3ccccc3)cc2)Nc2ccccc21 (configuration not stated)	0	40*	-12	-1
C/C=C/COC(=O)Cn1c(=O)sc2cccc(Cl)c21	0	-4	2	-1
Cc1ccc(NC2OC(CO)C(O)C(O)C2O)cc1C (configuration not stated)	0	12	1	1
COC(=O)c1ccc2nc(NC(=O)c3ccccc3NC(C)=O)sc2c1	0	-16	15	-1
SMILES	FBW7 act	TEAD-YAP inh	MITF primary	GPR151 activ
Cn1c(-c2ccc(Br)cc2)cnc1NCc1ccc(C#N)cc1	0	-17	33	0
CCOc1ccccc1Nc1nnc(SCC(=O)c2ccccc2)s1	0	-9	5	0
O=C1CCCN1CCCNc1nc(Nc2cccnc2)nc2c1ncn2-c1ccsc1	0	47*	-5	0
Cn1cccc(C(=O)NCC2(c3cccs3)CC2)c1=O	1	6	17	1
COc1ccc(C2NC(=O)NC(C)=C2C(=O)OCc2ccc3c(c2)OCO3)cc1 (configuration not stated)	0	67*	-4	1
FC(F)(F)c1ccc(Cn2cnc3c(NCc4nc5ccccc5[nH]4)nc(Nc4ccccc4)nc32)cc1	0	41*	5	3
COCCNC(=O)c1ccc2cncc(-c3cc4ccccc4o3)c2n1	0	60*	5	0
CCOc1ccc2[nH]c(=O)c(CN(Cc3cccnc3)S(=O)(=O)c3ccccc3)cc2c1	0	41*	3	0
O=C(NC1CC1)c1csc(N2CCN(Cc3ccc4c(c3)OCO4)CC2)n1	0	-8	2	-1
Cc1ccc(OCc2nnc(NC(=O)c3ncoc3-c3cccc(F)c3)s2)cc1	0	3	8	-1
Cc1ccc(S(=O)(=O)C(CNS(=O)(=O)c2ccccc2)c2cccs2)cc1 (configuration not stated)	0	5	21	0
Cc1ccc(NC(=O)Cn2c3ccccc3c(=O)c3ccc(Cl)cc32)c(Br)c1	0	-5	-4	-1
COc1ccc(C(=O)N2CCN(c3ccc([N+](=O)[O-])c(NCCc4ccc(OC)c(OC)c4)c3)CC2)cc1Cl	0	59*	-1	-2
COc1ccccc1-c1nnc(SCC(=O)N(Cc2ccccc2)C(C)(C)C)n1N	1	5	15	-1
CC(C)N(C(=O)Cn1c(SCC(=O)N2CCCCCC2)nc2ccccc21)C(C)C	0	12	-5	1
CC(=O)c1ccc(NC(=O)CN2CCC(C(N)=O)CC2)cc1	0	5	-4	2
Nc1nonc1-c1nc2ccccc2n1CC(=O)Nc1ccccc1-c1ccccc1	0	-11	7	2
c1cncc(Nc2nc(NCc3nc4ccccc4[nH]3)c3ncn(C4CCCCC4)c3n2)c1	0	70*	2	-1
OCCN(CCO)c1ncnc2sc3c(c12)CCC3	0	1	-3	-1
C=CCn1c(SCC(=O)Nc2ccc3c(c2)OCCO3)nnc1-c1cccs1	0	51*	10	0
CCOC(=O)CSC1=C(C#N)C(=O)NC(c2ccc(OC)cc2)S1 (configuration not stated)	0	-3	-2	0
O=C(OCCN=C1NS(=O)(=O)c2ccccc21)c1ccccc1Cl	0	2	16	0
Nc1c2c3c(c(O)ccc3[nH]c1=O)C(=O)c1ccccc1-2	0	37*	-4	-1
O=C(Nc1ccccc1)C1=C(c2ccccc2)S(=O)(=O)CCS1(=O)=O	1	81*	11	1
O=C(NCCCCc1ccccc1)C(=O)Nc1cccc(C(F)(F)F)c1	1	-7	-8	-1
O=C(Nc1ccc(F)cc1F)N1CCC(n2cnc3cc(F)ccc32)CC1	0	8	4	2
COc1cccc2cc(-c3csc(NC(=O)c4ccccc4F)n3)oc12	0	-4	-3	2
